The panel holds about 83,000 compounds, 20% with a hit somewhere; the sample as a whole holds those more often.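 Compound tested at a single concentration for 48 hours in 96-well plates; a percent growth value below 10 was scored as active.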 A number with no mark means an inactive call. Activity calls are given as the source filed them.
What was measured:
Test in all cases: NCI-60 one-dose screen, 48 h (100 = growth as untreated, 0 = no growth, -100 = all killed)
Conditions in all cases: 10 µM unless noted
[1] = system: NCI-H23 lung
[2] = system: NCI-H226 lung
[3] = system: NCI-H322M lung
[4] = system: HOP-62 NSCLC
[5] = system: NCI-H460 lung
[6] = system: HOP-92 NSCLC
[7] = system: NCI-H522 lung
[8] = system: A549/ATCC NSCLC
[9] = system: 786-0 renal
[10] = system: COLO 205 colon
[11] = system: DU-145 prostate
[12] = system: K-562 leukemia
[13] = system: MALME-3M melanoma
[14] = system: MDA-MB-231 breast
[15] = system: RXF 393 renal
[16] = system: SF-268 CNS
[17] = system: SF-295 CNS
[18] = system: SF-539 CNS
[19] = system: UACC-257 melanoma
[20] = system: M14 melanoma

| SMILES | growth [1] | growth [2] | growth [3] | growth [4] | growth [5] | growth [6] | growth [7] | growth [8] | growth [9] | growth [10] | growth [11] | growth [12] | growth [13] | growth [14] | growth [15] | growth [16] [%] | growth [17] | growth [18] | growth [19] | growth [20] |
| --- | --- | --- | --- | --- | --- | --- | --- | --- | --- | --- | --- | --- | --- | --- | --- | --- | --- | --- | --- | --- |
| Cc1ccc(C(=O)c2ccc(CC(=O)N/N=C/c3ccc(O)cc3O)n2C)cc1 | 42.4% | 65.7% | 38% | 40.6% | 21.1% | 83.1% | 55.5% | 46.6% | 43.4% | 41.8% | 51.3% | 45% | 48.6% | 51.4% | 49.7% | 37.3 | 47.2% | 44.4% | 68.3% | 28.8% |
| COC(c1ccc2ccccc2c1)C(C)C(F)F (stereo not given) | 95.7% | 100% | 99.6% | 86.7% | 111% | 107% | 86.9% | 96.8% | 90.5% | 112% | 110% | 97.1% | 99.5% | 111% | 106% | 100 | 97.1% | 95.2% | 91.3% | 99.1% |
| CCOC(=O)/C=C/c1c(C)[nH]c(=O)[nH]c1=O | 81.2% | 98.6% | 136% | 93.7% | 51.7% | 114% | 59.6% | 97.2% | 114% | 92.6% | 21% | 101% | 172% | 93.1% | 89.3% | 96 | 76.5% | 98.9% | 109% | 97.5% |
| COc1ccc(-c2ccc(-c3ccc(C(=N)N)cn3)s2)cc1 | 98.8% | 84.5% | 91.9% | 90% | -22.6% (active) | 80% | 82.4% | 63.6% | 99.7% | 62.4% | 64.2% | 0.33% (active) | 102% | 87.7% | 97.8% | 99 | 104% | 94.3% | 102% | 101% |
| O=C1C(Cl)=C(NCCN2CCOCC2)C(=O)c2ncccc21 | -41.8% (active) | -37.8% (active) | 1.09% (active) | -63% (active) | 0.786% (active) | 72.6% | -74% (active) | -54.3% (active) | 18.1% | -75.2% (active) | -88.5% (active) | -33.5% (active) | -79.3% (active) | 18.6% | -27.5% (active) | 11 | -40.5% (active) | -85.8% (active) | -92.8% (active) | -85.9% (active) |
| CCN1C(=O)N(CC)C2C1NN=c1s/c(=C\c3cc4ccccc4[nH]3)c(=O)n12 (stereo not given) | 34.8% | 38.6% | 50.6% | 16.5% | 0.818% (active) | -5.71% (active) | -12.2% (active) | 0.183% (active) | 28.9% | -32.5% (active) | 16.4% | 9.13% (active) | 33.4% | 14.7% | 47.3% | 25.6 | 18.6% | -21.9% (active) | 45.5% | 19.8% |
| COC(=O)c1nc(-c2ccccc2)oc1S(=O)(=O)N1CCC(C(N)=O)CC1 | 90.4% | 85.2% | 93.6% | 104% | 102% | 23.7% | 0.81% (active) | 98.8% | 51.9% | 20.6% | 55.1% | 14.8% | 46.1% | 76% | 47.4% | 85.9 | 107% | 63.2% | 69.2% | 48.1% |
| CN(Cc1cnc2nc(N)nc(N)c2n1)c1c(Cl)cc(C(=O)NC(CCC(=O)O)C(=O)O)cc1Cl (stereo not given) | 25.8% | 67.5% | 31.2% | 23.8% | 20.2% | 15.4% | 24.5% | 15.6% | 12.7% | 53% | 23.8% | 21.6% | 68.5% | 68% | 30.9% | 28.4 | 2.98% (active) | 21.4% | 33.8% | 21.3% |
| CC[C@]12C=CCN3CC[C@@]4(c5ccc(OC)cc5N(C)[C@H]4[C@@](O)(C(=O)OC)[C@@H]1OC(=O)CCCN1CCOCC1)[C@@H]32 | 106% | 108% | 106% | 99.1% | 111% | 94.5% | 100% | 101% | 96.9% | 108% | 106% | 100% | 110% | 115% | 114% | 98.6 | 104% | 106% | 104% | 103% |
| Fc1ccc(CNc2c3ccccc3nc3ccccc23)cc1 | 31.6% | 51.8% | 38.5% | 43% | 8.85% (active) | 17.2% | 52.4% | 23.7% | 27.6% | 7.53% (active) | 34.9% | 4.79% (active) | 25.7% | 38.3% | 0.247% (active) | 53.3 | 27.6% | 13.1% | 36% | 34.4% |
| O=C(Nc1ccc(F)cc1)Nc1ccccc1CNc1nc(Nc2ccc(OCCN3CCCC3)cc2)ncc1Cl | 60.8% | 99.1% | 89.1% | 51.3% | 9.85% (active) | 52.2% | 37% | 38.2% | -16.3% (active) | 0.109% (active) | 47% | 2.99% (active) | -29.3% (active) | -30.9% (active) | -50% (active) | 56.5 | 82.3% | -74.7% (active) | 5.96% (active) | -39.2% (active) |
| COc1cc(C(=O)c2c(-c3ccccc3)oc3c(OC)cccc23)cc(OC)c1O | 34% | -0.617% (active) | 56.2% | 31.8% | 3.99% (active) | 34.9% | 13.1% | 20.2% | 33.4% | 7.65% (active) | 23% | 13.4% | 47.4% | 17% | -6.63% (active) | 46.5 | 2.85% (active) | -13.2% (active) | 71.4% | 16.3% |
| Cc1ccc(N=Nc2c(N)nn(-c3ccccc3)c2N)cc1 | 6.74% (active) | 76% | 32.7% | 64% | 9.76% (active) | 86.2% | -11% (active) | 29.3% | 63.7% | 16.9% | 27.8% | 7.43% (active) | 39.3% | 54.4% | -0.509% (active) | 54.5 | 13.8% | 11.4% | 63.4% | -2.8% (active) |
| O=C(CCCCNC(=O)c1cc(=O)c(O)co1)Nc1ccccc1 | 86.2% | 102% | 102% | 118% | 99.5% | 59.1% | -5.93% (active) | 104% | 101% | 67.7% | 104% | 13.3% | 43% | 99% | 55.5% | 91 | 102% | 92.5% | 88.7% | 81.5% |
| COc1ccc(C2CC(c3ccc4c(c3)OCO4)=Nc3c(N)ncnc3N2)cc1 (stereo not given) | 107% | 100% | 95.4% | 88.6% | 111% | 62.4% | 108% | 104% | 102% | 100% | 141% | 99.6% | 106% | 90.1% | 84.3% | 93.3 | 168% | 110% | 107% | 105% |
